# Test results reported in PubChem BioAssay AID781 (Emory University Molecular Libraries Screening Center, 2007).
# About 1,600 (0.73%) of roughly 220,000 compounds were called active. The entries come from a sample that favours actives as a whole. Values without a mark were called inactive.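 How the source made its calls: active means inhibition above about 70% (limit read from the data); inactive means the rest.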
# Biological target: 14-3-3 protein zeta/delta (Bos taurus) (UniProt P63103)
# Assay: inhibitors of 14-3-3 zeta/Bad binding, primary screen, biochemical, TR-FRET, bovine 14-3-3 zeta (AID 781);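 further: 0% = full 14-3-3 plus peptide FRET controls and 100% = background without 14-3-3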
# Conditions: TR-FRET 14-3-3zeta/Dy647-pBad peptide displacement, 1 h; at 21.7 µM; hits give high values
# 14-3-3 protein zeta/delta (Bos taurus), sequence (P63103 whole entry, looked up): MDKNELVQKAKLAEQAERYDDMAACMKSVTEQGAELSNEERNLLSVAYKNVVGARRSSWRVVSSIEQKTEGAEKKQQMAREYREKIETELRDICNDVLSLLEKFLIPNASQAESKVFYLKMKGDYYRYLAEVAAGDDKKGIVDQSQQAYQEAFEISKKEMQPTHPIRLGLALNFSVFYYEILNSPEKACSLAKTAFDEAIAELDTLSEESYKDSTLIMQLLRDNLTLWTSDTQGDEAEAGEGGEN
row,Compound,inhibition
1,CC(C)Oc1cccc(C(=O)C2CCCN(C3CCOCC3)C2)c1 (stereo not given),-13%
2,CN1CCN(Cc2ccccc2C(F)(F)F)CC1,70.1% (active)
3,CCC1(C)CC(CCNCc2ccc(N(C)C)cc2)(c2ccc(F)cc2)CCO1 (stereo not given),-2.86%
4,CN1CCN(Cc2ccc(OC(F)(F)F)cc2)CC1,78.5% (active)
5,Cc1cc(N2C(=O)C3CCCN3C2c2ccc(Cl)c(Cl)c2)no1 (stereo not given),5.89%
6,O=C(COc1ccc2ccccc2c1)N1CCN(Cc2ccncc2)CC1,87.2% (active)
7,Cc1ccc(-n2c(O)c(C=NCC3CCCO3)c(=O)[nH]c2=O)c(C)c1 (stereo not given),5.29%
8,O=c1[nH]c(=O)n(-c2ccccc2)c(O)c1C=NC12CN3CN(CN(C3)C1)C2,-5.55%
9,Fc1ccc(C2N3CCCN23)cc1 (stereo not given),-6.34%
10,CN1CCN(C(=O)COc2ccc(C(C)(C)C)cc2Br)CC1,-3.25%
11,CC(C)CN1CCN(Cc2ccccc2C(F)(F)F)CC1CCO (stereo not given),-9.76%
12,O=c1[nH]c(=O)n(CCc2ccc(F)cc2)c(O)c1/C=N/N1CCCCC1,-6.68%
13,c1cc2c(cc1[C@H]1OC[C@H]3[C@@H]1CO[C@@H]3c1ccc3c(c1)OCO3)OCO2,-2.89%
14,O=C(Cc1ccccc1[N+](=O)[O-])N1CCN(Cc2ccc3c(c2)OCO3)CC1,-4.2%
15,O=C1NC(=O)N(CCc2ccc(F)cc2)C(=O)/C1=C/C=C/c1ccccc1,4.29%
16,Fc1ccc(N2CCN(Cc3ccc4c(c3)OCO4)CC2)cc1,70.2% (active)
17,Cc1ccsc1C(=O)C1CCCN(Cc2ccc(O)cc2)C1 (stereo not given),-11.4%
18,COc1ccc(CN2CCN(c3ccccc3F)CC2)c(OC)c1,52.2%
19,COC(=O)N1C(c2ccccc2)C1c1ccccc1 (stereo not given),-6.04%
20,CC(C)c1ccc(OCC(=O)N2CCN(C)CC2)c(Br)c1,3.12%
21,COc1ccccc1CN1CCN(C(=O)Cc2ccccc2)CC1,75.5% (active)
22,Fc1cccc(F)c1CN1CCN(Cc2c(F)cccc2F)CC1,-4.69%
23,CCCCC(=O)N/N=C/c1c(O)n(CCC2=CCCCC2)c(=O)[nH]c1=O,-15.6%
24,Cc1ccc(CN2CCCC(C(=O)c3ccc4c(c3)OCO4)C2)cc1C (stereo not given),-6.26%
25,O=C(Cc1ccccc1)N1CCN(C2CCCCCC2)CC1,27.6%
